# Measurements: the supplement of paper PMC9135407
# Several values for one entry are separate records, joined by “and”; a condition that tells them apart may be missing. Equal entries are not always repeated. Structures can show the parent of a compound that is named as a salt. The whole screen tested about 5,800 compounds, of which about 620 (11%) showed activity. For the sample, actives were picked, then their nearest neighbours and some compounds at random. Values without a mark were called inactive.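 The calls were made as follows: active = score above a cut-off or among the top three wells of a plate; in these data no inactive exceeds 0.85.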
# System: primary human hepatic stellate cells (donor 1)
# Assay: scaled lipid accumulation score (0 = DMSO-like, 1 = nortriptyline-like); higher = stronger HSC inactivation (lipid re-accumulation), active = hit call of the paper
# Conditions: 48 h
# [1] = library stock concentration: 1 mM
# [2] = library stock concentration: 10 mM
# [3] = library stock concentration: 80 uM
# [4] = library stock concentration: 400 uM
# [5] = library stock concentration: 2 mM
# [6] = library stock concentration: 3.33 mM
compound,measurement,setting,value
C[C@H](C(=O)O)c1ccc(-c2ccccc2)c(F)c1 [(S)-Flurbiprofen],scaled lipid accumulation score,[1],0.003
Nc1ccc(C(=O)Nc2cccc(-c3nc(N4CCOCC4)c4oc5ncccc5c4n3)c2)cn1 [listing 1 of 3 here],scaled lipid accumulation score,[2],0.915 (active)
Nc1ccc(C(=O)Nc2cccc(-c3nc(N4CCOCC4)c4oc5ncccc5c4n3)c2)cn1 [listing 2 of 3 here],scaled lipid accumulation score,[2],0.995 (active)
Nc1ccc(C(=O)Nc2cccc(-c3nc(N4CCOCC4)c4oc5ncccc5c4n3)c2)cn1 [listing 3 of 3 here],scaled lipid accumulation score,[3],≤ -0.009
same,scaled lipid accumulation score,[4],0.031 and ≤ -0.005
same,scaled lipid accumulation score,[5],0.229
same,scaled lipid accumulation score,[6],0.647
Cl.Nc1ccc(C(=O)Nc2cccc(-c3nc(N4CCOCC4)c4oc5ncccc5c4n3)c2)cn1,scaled lipid accumulation score,[5],1.74 (active)
same,scaled lipid accumulation score,[2],1.25 (active)
Oc1cccc(-c2nc(N3CCOCC3)c3sccc3n2)c1 [PI3-Kinase .alpha. Inhibitor 2],scaled lipid accumulation score,[1],≤ 0
CC(C)(O)c1cc2nc(-c3cnc(N)nc3)nc(N3CCOCC3)c2s1,scaled lipid accumulation score,[4],≤ -0.005
same,scaled lipid accumulation score,[5],≤ -0.005
same,scaled lipid accumulation score,[2],0.006
Cc1c(CN2CCN(C(=O)[C@H](C)O)CC2)sc2c(N3CCOCC3)nc(-c3cnc(N)nc3)nc12,scaled lipid accumulation score,[3],0.079
same,scaled lipid accumulation score,[4],≤ -0.015
same,scaled lipid accumulation score,[5],≤ -0.016
same,scaled lipid accumulation score,[6],≤ 0
same,scaled lipid accumulation score,[2],≤ 0 and ≤ -0.016
Oc1cccc(-c2nc(N3CCOCC3)c3oc4ncccc4c3n2)c1 [listing 1 of 2 here],scaled lipid accumulation score,[2],0.923 (active)
O=c1cc(N2CCOCC2)oc2c1ccc1ccccc12,scaled lipid accumulation score,[3],≤ 0
same,scaled lipid accumulation score,[4],≤ 0
same,scaled lipid accumulation score,[5],≤ 0
same,scaled lipid accumulation score,[2],≤ 0 and 0.033
Oc1cccc(-c2nc(N3CCOCC3)c3oc4ncccc4c3n2)c1 [listing 2 of 2 here],scaled lipid accumulation score,[3],0.118
same,scaled lipid accumulation score,[4],0.051 and ≤ -0.005
same,scaled lipid accumulation score,[1],≤ 0
same,scaled lipid accumulation score,[5],≤ -0.009 and ≤ -0.005
same,scaled lipid accumulation score,[6],0.203 and 0.016
same,scaled lipid accumulation score,[2],0.796 and 0.279
COc1ccc(-c2nc(N3CCOCC3)c3sc(CN(C)c4ncc(C(=O)NO)cn4)cc3n2)cn1,scaled lipid accumulation score,[3],0.745
same,scaled lipid accumulation score,[4],0.648
same,scaled lipid accumulation score,[5],0.67
same,scaled lipid accumulation score,[6],0.439
same,scaled lipid accumulation score,[2],0.447 and 0.588
O=c1cc(N2CCOCC2)oc2c1ccc1ccccc12 [DNA-PK Inhibitor II],scaled lipid accumulation score,[6],≤ 0
CC(Cc1ccc(O)c(O)c1)C(C)Cc1ccc(O)c(O)c1 (configuration not stated) [Nordihydroguaiaretic Acid],scaled lipid accumulation score,[1],0.042
COc1ccc(-n2c(C)c([N+](=O)[O-])c3ccc(O)cc32)cc1,scaled lipid accumulation score,[6],0.252
same,scaled lipid accumulation score,[2],0.703
O/N=C/c1ccc(-c2ccc(O)c(F)c2)c(Cl)c1O,scaled lipid accumulation score,[2],0.02
COc1ccc([C@H]2CNC(=O)C2)cc1OC1CCCC1 [(S)-(+)-Rolipram],scaled lipid accumulation score,[2],≤ -0.006
C[C@H](N)C(=O)CCCCCC(=O)O [KAPA (hydrochloride)],scaled lipid accumulation score,[1],0.007
O=C1[C@H](Cc2ccc(O)cc2)N2C(=O)CCN(C(=O)NCc3ccccc3)[C@H]2CN1Cc1cccc2ccccc12,scaled lipid accumulation score,[6],≤ 0
same,scaled lipid accumulation score,[2],0.29
CC(=Cc1ccc(C(=O)O)cc1)c1ccc2c(c1)C(C)(C)CCC2(C)C,scaled lipid accumulation score,[1],≤ -0.021
same,scaled lipid accumulation score,[2],≤ 0
CC(=Cc1ccc(C(=O)O)cc1)c1ccc2c(c1)C(C)(C)CCC2(C)C [TTNPB (Arotinoid Acid)],scaled lipid accumulation score,[6],≤ 0
same,scaled lipid accumulation score,[2],≤ -0.001
CCCCCCCCCC(=O)N[C@@H](Cc1c[nH]c2ccccc12)C(=O)N[C@@H](CC(N)=O)C(=O)N[C@@H](CC(=O)O)C(=O)N[C@@H]1C(=O)NCC(=O)N[C@@H](CCCN)C(=O)N[C@@H](CC(=O)O)C(=O)N[C@H](C)C(=O)N[C@@H](CC(=O)O)C(=O)NCC(=O)N[C@H](CO)C(=O)N[C@@H]([C@H](C)CC(=O)O)C(=O)N[C@@H](CC(=O)c2ccccc2N)C(=O)O[C@@H]1C [DAPTOMYCIN (5 millimolar/DMSO)],scaled lipid accumulation score,[2],≤ 0
CC(C)c1nn(-c2c(Cl)cccc2Cl)c2nc(Cc3ccc(OCCO)cc3)[nH]c(=O)c12,scaled lipid accumulation score,[3],0.074
same,scaled lipid accumulation score,[4],0.071
same,scaled lipid accumulation score,[5],0.275
same,scaled lipid accumulation score,[2],0.136
O=[N+]([O-])c1ccccc1S(=O)(=O)NCC1CCC(CNCC2CCc3ccccc3C2)CC1 (configuration not stated) [NTNCB hydrochloride],scaled lipid accumulation score,[2],0.622
NC(=O)N/N=C/c1ccc(Oc2ccc(F)cc2)cc1,scaled lipid accumulation score,[2],0.015
C#C[C@]1(O)CC[C@H]2[C@@H]3CCc4cc(O)ccc4[C@H]3CC[C@@]21C [Ethinyl estradiol],scaled lipid accumulation score,library stock concentration: 6.7 mM,0.516
same,scaled lipid accumulation score,[2],≤ 0
C#C[C@]1(O)CC[C@H]2[C@@H]3CCC4=Cc5oncc5C[C@]4(C)[C@H]3CC[C@@]21C [Danazol],scaled lipid accumulation score,,0.447
same,scaled lipid accumulation score,library stock concentration: 5.9 mM,0.204 and 0.103
same,scaled lipid accumulation score,[2],≤ 0
C#C[C@]1(O)CC[C@H]2[C@@H]3CCc4cc(O)ccc4[C@H]3CC[C@@]21C,scaled lipid accumulation score,[2],0.186
C#C[C@]1(O)CC[C@H]2[C@@H]3CCC4=Cc5oncc5CC4(C)[C@H]3CCC21C (some centres not stated) [Danazol],scaled lipid accumulation score,[2],0.915 (active)
C#C[C@]1(O)CC[C@H]2[C@@H]3CCc4cc(O)ccc4[C@H]3CC[C@@]21C [Ethinyl Estradiol],scaled lipid accumulation score,[6],≤ 0
same,scaled lipid accumulation score,[2],0.277
C#C[C@]1(O)CC[C@H]2[C@@H]3CCC4=Cc5oncc5C[C@]4(C)[C@H]3CC[C@@]21C,scaled lipid accumulation score,[2],0.336
CC(C)NCCN(C(C)C)S(=O)(=O)c1ccc(Cl)cc1Cl,scaled lipid accumulation score,[2],0.722
CCCCc1oc2ccccc2c1C(=O)c1cc(I)c(OCCN(CC)CC)c(I)c1.Cl [Amiodarone HCl],scaled lipid accumulation score,[2],1.27 (active)
CCCCc1oc2ccc(NS(C)(=O)=O)cc2c1C(=O)c1ccc(OCCCN(CCCC)CCCC)cc1 [Dronedarone HCl],scaled lipid accumulation score,[6],0.642
same,scaled lipid accumulation score,[2],0.263
CCCCc1oc2ccccc2c1C(=O)c1cc(I)c(OCCN(CC)CC)c(I)c1 [Amiodarone HCl],scaled lipid accumulation score,[6],0.394
CCc1oc2ccccc2c1C(=O)c1cc(Br)c(O)c(Br)c1,scaled lipid accumulation score,[2],≤ 0
CCc1oc2ccccc2c1C(=O)c1cc(Br)c(O)c(Br)c1 [Benzbromarone],scaled lipid accumulation score,,0.013
same,scaled lipid accumulation score,[6],≤ 0
same,scaled lipid accumulation score,library stock concentration: 4.7 mM,≤ 0
same,scaled lipid accumulation score,[2],≤ -0.001
CCCCc1oc2ccccc2c1C(=O)c1cc(I)c(OCCN(CC)CC)c(I)c1 [Amiodarone hydrochloride],scaled lipid accumulation score,,0.445
same,scaled lipid accumulation score,library stock concentration: 2.9 mM,0.417
CCCCc1oc2ccccc2c1C(=O)c1cc(I)c(OCCN(CC)CC)c(I)c1,scaled lipid accumulation score,library stock concentration: 7.3 mM,0.281
same,scaled lipid accumulation score,library stock concentration: 9.5 mM,1.34 (active)
CCCCc1oc2ccccc2c1C(=O)c1cc(I)c(OCCN(CC)CC)c(I)c1.Cl [Amiodarone hydrochloride],scaled lipid accumulation score,[2],1.04 (active)
CCCCc1oc2ccccc2c1C(=O)c1cc(I)c(OCCN(CC)CC)c(I)c1 [Amiodarone],scaled lipid accumulation score,library stock concentration: 3.1 mM,0.438
CCCCc1cc2ccccc2c(OCCN(C)C)n1 [Dimethisoquin hydrochloride],scaled lipid accumulation score,,0.71
NC(=O)c1cc[n+](CC2=C(C(=O)O)N3C(=O)[C@@H](NC(=O)C(c4ccccc4)S(=O)(=O)[O-])[C@H]3SC2)cc1 (some centres not stated) [Cefsulodin sodium salt hydrate],scaled lipid accumulation score,[2],0.04
NC(=O)c1ccc2nc(-c3ccc(Oc4ccc(Cl)cc4)cc3)[nH]c2c1 [Chk2 Inhibitor II],scaled lipid accumulation score,[6],≤ 0
CCCCCCCCCCCCC/C=C/[C@@H](O)[C@H](CO)NCCCCCCCC [C-8 Ceramine],scaled lipid accumulation score,[1],0.054
CCCCCCCCCCCCC/C=C/[C@@H](O)[C@H](CO)NCCCCCCCC [C8 Ceramine],scaled lipid accumulation score,[1],0.067
CCCCCC(O)C=CC1C(O)CC(O)C1CC=CCCCCOC (stereo not drawn) [Prostaglandin F2.alpha. Alcohol methyl ether],scaled lipid accumulation score,[1],≤ 0
Cc1nc2c(-c3cnc(N)nc3)nc(N3CCOCC3)nc2n1C(C)C,scaled lipid accumulation score,[6],0.019
same,scaled lipid accumulation score,[2],≤ -0.001
"Nc1ccc2c3c(cccc13)C(=O)NC2=O [4-Amino-1,8-naphthalimide] [listing 1 of 2 here]",scaled lipid accumulation score,library stock concentration: 23.6 mM,0.762
"Nc1ccc2c3c(cccc13)C(=O)NC2=O [4-Amino-1,8-naphthalimide] [listing 2 of 2 here]",scaled lipid accumulation score,[2],0.886 (active)
O=C1NC(=O)C(c2c[nH]c3ccccc23)=C1c1c[nH]c2ccccc12 [Bisindolylmaleimide IV],scaled lipid accumulation score,[1],≤ 0
same,scaled lipid accumulation score,[6],0.045
CC(C)C[C@H](NP(=O)(O)O[C@@H]1O[C@@H](C)[C@H](O)[C@@H](O)[C@H]1O)C(=O)N[C@@H](Cc1c[nH]c2ccccc12)C(=O)O [Phosphoramidon Disodium Salt],scaled lipid accumulation score,[6],≤ -0.009
same,scaled lipid accumulation score,[2],≤ 0
Cc1cc(CN2CCN(c3c(Br)cnc4nc(-c5ccc(N6CCN(C)CC6)cc5)[nH]c34)CC2)no1,scaled lipid accumulation score,[2],0.471
Cc1cc(CN2CCN(c3c(Br)cnc4[nH]c(-c5ccc(N6CCN(C)CC6)cc5)nc34)CC2)no1,scaled lipid accumulation score,[6],0.857 (active)
O=C(Nc1ccc(I)cc1)NC1CCCCC1,scaled lipid accumulation score,[2],0.938 (active)
CC(=O)c1ccc(S(=O)(=O)NC(=O)NC2CCCCC2)cc1 [Acetohexamide],scaled lipid accumulation score,,≤ 0
same,scaled lipid accumulation score,library stock concentration: 6.2 mM,≤ 0
same,scaled lipid accumulation score,[2],0.116
O=C(Nc1ccccc1)Nc1ccc(-c2ccc(C(=O)[C@@H]3CCC[C@H]3C(=O)O)cc2)cc1,scaled lipid accumulation score,[6],≤ 0
same,scaled lipid accumulation score,[2],≤ 0
